SMILES strings stand for the structures. Active and inactive are the calls of the source.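 The calls were made as follows: active = inhibition above 40% at one or more tested concentrations in the dose response counterscreen; inactive = inhibition below 40% at every dose tested.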

A short description of the experiment: nmpC-GFP expression in S. Typhimurium, late-stage follow-up, counter-screen for PhoP regulon inhibitor project, synthesized compounds, set 5 (AID 463175). To be noted: S. Typhimurium non-PhoP-regulated nmpC promoter-GFP fluorescence (growth counterscreen), 4 h; series mostly up to 150 µM. (A counterscreen serves to expose hits that act by an unwanted route or on another target.)
As for `O=C1C2=C(Nc3ccccc3SC2c2cccc(Br)c2)c2ccccc21` (stereo unspecified), the molecule was called inactive. In the case of `COc1cccc(NC(=O)N2CCCN(Cc3ccccc3F)C2)c1`, the outcome was inactive. On to `O=C1C2=C(Nc3ccccc3SC2c2ccc(Cl)cc2)c2ccccc21` (stereo unspecified), for which the call was inactive. As for `Cc1ccc(C2Sc3ccccc3N=C3c4ccccc4CC32)cc1` (stereo unspecified), the molecule was called inactive. In the case of `O=C1C2=C(Nc3ccccc3SC2c2cccnc2)c2ccccc21` (stereo unspecified), the molecule was called inactive. The result for `Clc1ccc(C2Sc3ccccc3N=C3c4ccccc4CC32)cc1` (stereo unspecified) reads “inactive”.

Source of the values: PubChem BioAssay AID463175 (Southern Research Specialized Biocontainment Screening …, 2010).
